# High-throughput results deposited in PubChem by National Center for Advancing Translational Sciences (NCATS).
# FLuc inh-1: Firefly luciferase inhibition profiling of diverse chemical library using quantitative high-throughput screening; Luciferin 4-monooxygenase (Photinus pyralis), P08659; purified P. pyralis luciferase, luminescence, biochemical; Potency, µM (highest dose often 115 µM), hits mostly inhibitors; 76,000 compounds, 2.5% hits; also: nearly all actives have a fitted effect of over 65% in size
# Target sequence (P08659 whole entry, looked up): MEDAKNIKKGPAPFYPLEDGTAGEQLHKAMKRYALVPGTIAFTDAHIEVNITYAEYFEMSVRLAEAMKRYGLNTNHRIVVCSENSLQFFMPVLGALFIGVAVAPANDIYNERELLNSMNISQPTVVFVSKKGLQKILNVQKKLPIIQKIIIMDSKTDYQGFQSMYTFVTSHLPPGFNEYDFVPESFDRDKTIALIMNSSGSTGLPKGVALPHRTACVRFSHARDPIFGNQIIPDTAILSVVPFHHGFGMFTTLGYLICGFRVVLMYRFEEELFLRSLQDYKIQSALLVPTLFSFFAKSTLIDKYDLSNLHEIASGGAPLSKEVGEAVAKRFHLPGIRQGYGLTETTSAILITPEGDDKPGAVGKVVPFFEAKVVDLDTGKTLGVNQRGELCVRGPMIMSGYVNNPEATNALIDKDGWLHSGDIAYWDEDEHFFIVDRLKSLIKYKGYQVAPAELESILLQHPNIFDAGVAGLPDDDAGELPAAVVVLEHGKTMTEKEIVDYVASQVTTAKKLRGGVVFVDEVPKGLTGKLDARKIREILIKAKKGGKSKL
#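 Cell-free enzyme assay, 10nM P. pyralis luciferase, luciferin and ATP each at 10uM. Inhibition profiled over a 6-point titration, read as luminescence.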
# HEK cytotox: Cytotoxic Profiling in HEK 293 Cell Line of Diverse Libraries Using Quantitative High-Throughput Screening | AID 1345083, 2018 | HEK 293 viability, ATP luminescence (CellTiter-Glo), 48-72 h | Potency, µM (doses to about 115 µM), hits mostly inhibitors | 94,000 compounds, 6.6% hits; also: nearly all actives have a fitted effect of over 60% in size
#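 CellTiter-Glo luminescence (cellular ATP) was read after 48 or 72 hr of compound exposure at 37 degree Celsius. Cells were HEK 293 plated at 250 cells/well.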
# NPR1 antag: Natriuretic polypeptide receptor (hNpr1) antagonism - Primary qHTS. Potency, µM (titrated, usually from 46.3 µM), most hits filed as inhibitors. HEK293 hNpr1 GloSensor cGMP, ANP-stimulated luminescence. 76,000 compounds, 1.6% hits; calls by dose curve; also: nearly all actives have a fitted effect of over 60% in size
#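 Compound pre-incubated 30 min at room temperature on GloSensor-loaded HEK293 cells stably carrying hNpr1 and the pGS-40F cGMP biosensor. Stimulation uses hNppA at 0.1 nM final; luminescence is taken at baseline and 20 min post-agonist.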
# NIH3T3 tox: Cytotoxic Profiling in NIH 3T3 Cell Line of Diverse Libraries Using Quantitative High-Throughput Screening; NIH 3T3 viability, CellTiter-Glo ATP luminescence, 48-72 h; Potency, µM (titrated, usually from 96.7 µM), most hits filed as inhibitors; 94,000 compounds, 4.3% hits; AID 1345082, 2018; also: nearly all actives have a fitted effect of over 55% in size
#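 Cytotoxicity was measured by CellTiter-Glo ATP luminescence after 48 or 72 h compound exposure at 37 °C. Mouse NIH 3T3 fibroblasts were seeded at 400 cells/well and dosed by 23 nL pin transfer.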
# FLuc SDR no ATP: Firefly luciferase (FLuc-C-HiBiT) SDR gain of signal screen - without ATP | shares compounds with FLuc inh-1 | Purified FLuc-C-HiBiT, Nano-Glo HiBiT luminescence, no ATP | Potency, µM (top dose mostly 32.7 µM), hits mostly activators | 1,300 compounds, 7.8% hits; also: nearly all actives have a fitted effect of over 55% in size
# FLuc SDR ATP: Firefly luciferase (FLuc-C-HiBiT) SDR gain of signal screen - plus ATP; shares compounds with FLuc inh-1; purified FLuc-C-HiBiT + ATP, HiBiT complementation luminescence; Potency, µM (top dose mostly 32.7 µM), actives largely listed as activators; 1,300 compounds, 8.7% hits;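 also: signal reports ligand binding via conformational change of the enzyme rather than luciferase catalysis; nearly all actives have a fitted effect of over 55% in size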
# FLuc inh-2: Firefly luciferase (FLuc-C-HiBiT) enzymatic inhibition screen - Functional assay; AID 1963320, 2024; purified FLuc-C-HiBiT enzyme, luciferin luminescence; shares compounds with FLuc inh-1; 1,300 compounds, 42% hits; Potency, µM (doses to about 32.7 µM), hits mostly inhibitors; also: nearly all actives have a fitted effect of over 70% in size
# A number is an active result; – = inactive; ? = inconclusive; · = not tested or not shown. Most compounds without a hit are left out; they make up all but 11% or so of the library. Unless noted, calls follow the shape of the dose curve; as a rule, active = well fitted curve in the direction sought with a large enough effect; inconclusive = small, poorly fitted or top-dose-only effect, or another doubt; inactive = no such curve, though single readings can be large; an effect the other way counts as inactive or inconclusive.
SMILES,FLuc inh-1,HEK cytotox,NPR1 antag,NIH3T3 tox,FLuc SDR no ATP,FLuc SDR ATP,FLuc inh-2
O=C(COc1ccc(Cl)cc1)Nc1ccc(O)c(-c2nc3ccccc3s2)c1,·,·,·,·,–,–,–
CCCn1c(C)cnc1CC1CCN(C(=O)C2(c3ccc(OC)cc3)CC2)C1 (centres undefined),6.31µM,28.2µM,–,–,–,–,–
COc1ccc(-c2ccc(C(=O)N3CCN(C(=O)C4CCCC4)CC3)cc2)nn1,·,–,·,–,·,·,·
Cc1cnc(CCNC(=O)Nc2ccc3c(c2)OCCO3)n1C1CC1,6.31µM,–,–,–,–,–,?
CCOc1ccc(CC(=O)NC2CCN(c3cc(-c4ccc(F)cc4)[nH]n3)C2)cc1OCC (centres undefined),–,?,–,?,·,·,·
CCC(C)C(=O)NC1CCN(c2cn[nH]c(=O)c2)CC1 (centres undefined),–,–,–,–,·,·,·
O=C(c1ccc(C(F)(F)F)cc1)N1CCc2nc(-c3ccccc3)nc(-c3ccc(Cl)cc3)c2C1,–,?,–,?,–,–,–
c1ccc(Cc2noc(-c3nc(-c4ccc5c(c4)OCO5)no3)n2)cc1,–,–,–,–,·,·,·
CNC(=O)CCn1ncc2cc(OCc3ccccc3-c3cccc(NC(C)=O)c3)ccc21,8.9µM,?,–,?,–,?,3.1µM
COCCOc1nc(N)c2[nH]c(=O)n(Cc3ccc(C(=O)O)cc3)c2n1,·,·,·,·,–,–,–
C[C@@H](c1ccccc1)N(C)C(=O)c1cn(Cc2cccc(C(F)(F)F)c2)nn1,–,?,–,?,·,·,·
Cc1ccc(-n2ncc3c(N4CCC(C)CC4)ncnc32)cc1C,·,·,·,·,–,?,4.95µM
O=C(Cc1cccc(F)c1)N1CC(Oc2ccc(-c3nc(-c4ccccc4)no3)cc2)C1,2µM,?,7.94µM,–,–,–,?
O=[S+]([O-])(Nc1nncs1)c1ccc2c(c1)OCCN(Cc1ccccc1)C2,–,–,·,?,·,·,·
COc1cccc(CN2Cc3nc(-c4ccsc4)ccc3OCC2=O)c1,–,?,–,?,·,·,·
Cn1ncc2c(C(=O)NCc3cccc(Cl)c3)cc(-c3cccc(C(F)(F)F)c3)nc21,·,–,·,?,·,·,·
COc1ccccc1-n1c(=O)c(C(=O)N2CCN(C(=O)NC(C)C)CC2)nc2cccnc21,·,–,·,–,·,·,·
O=C(Cc1ccc(Cl)cc1)NC1CCN(c2cc(C(F)(F)F)ncn2)CC1,–,?,?,–,·,·,·
O=C(Nc1nc2c(F)cccc2s1)c1ccc2c(c1)OCCO2,·,·,·,·,9.9µM,?,0.5µM
CC(C)(Oc1nn(CC2CC2)c2ccc(CN3CCCC3)cc12)C(=O)NC1CCOCC1,·,·,·,·,–,–,–
COc1cccc(C(=O)N2CCC(C(=O)N3CCC(N4CCOC4=O)CC3)CC2)c1,·,–,·,–,·,·,·
COc1cc(OC)cc(C(=O)Nc2ccccc2-c2nc3ccccc3s2)c1,·,·,·,·,–,–,–
COc1cc(C(C(=O)O)N(C)Cc2c(C)nn(C)c2C)ccc1N (centres undefined),–,–,–,–,·,·,·
CCCc1noc(-c2nc(-c3ccccc3F)no2)n1,5.6µM,–,?,–,–,–,?
COc1ccc(-c2cc(N3CCCC(NC(=O)c4cccs4)C3)n[nH]2)cc1 (centres undefined),14.1µM,?,–,?,–,–,?
SMILES,FLuc inh-1,HEK cytotox,NPR1 antag,NIH3T3 tox,FLuc SDR no ATP,FLuc SDR ATP,FLuc inh-2
Cc1ccc(NC(=O)Nc2ccc(C)n(CC(=O)NC3CCCC3)c2=O)cc1,0.4µM,?,?,?,1.6µM,?,0.7µM
COc1cccc(CN2CCc3c(cc(C(=O)Nc4cc(C)ccc4OC)n3C)C2)c1,8.91µM,31.6µM,–,?,–,–,–
CCCCCC(=O)Nc1nc2c(s1)C[C@@H]1[C@](C)(CO)[C@H](O)CC[C@@]1(C)[C@@H]2CC(=O)NCCc1ccc(OC)c(OC)c1,–,–,–,–,·,·,·
O=C(NCc1ccncc1)c1ccc(Cn2ccn3nc4c(c3c2=O)CCCC4)cc1,–,?,–,?,·,·,·
Cc1nc(C)c(C(=O)NCCc2ncc(C)n2C2CCCC2)s1,·,–,·,–,·,·,·
COc1cccc(N2C(=O)NC(=NC3CCCCC3)C23CCN(Cc2ccc(N(C)C)cc2)CC3)c1,·,–,·,–,·,·,·
CN(C)S(=O)(=O)N(C)C1CCc2nn(CC3CC3)c(=O)n2CC1 (centres undefined),·,–,·,–,·,·,·
CCOC(=O)C1CCCN(c2ncnc3c2cnn3-c2ccc(C)c(Cl)c2)C1 (centres undefined),·,·,·,·,–,–,–
CC1=C[C@@H](CNCc2cccnc2)[C@H](C(C)C)C[C@H]1Cc1nnc(-c2ccccc2F)o1,–,?,–,–,·,·,·
COc1ccc(C(=O)NC2CCN(c3cc(-c4ccc(OC)cc4)[nH]n3)CC2)cc1,–,?,–,?,·,·,·
CN(C)C(=O)C1CCC(C(=O)N2CCC(c3nc4ncccc4[nH]3)CC2)CC1 (centres undefined),·,–,·,–,·,·,·
CCOc1ccc(-c2cc3c(=O)n(CCNC(=O)c4cccc(C#N)c4)ccn3n2)cc1,0.794µM,–,–,–,–,–,?
CCCc1nn2cc(-c3ccc(C)c(C)c3)nc2s1,·,·,·,·,?,?,0.62µM
COCCn1ncc(N2CCCC(CC(=O)N3CC=C(c4ccccc4)CC3)C2)cc1=O (centres undefined),–,–,–,?,·,·,·
Cn1ncc2c(C(=O)N3CCCCC3)cc(-c3ccccc3C(F)(F)F)nc21,·,?,·,–,·,·,·
Cc1ccc(C)c(N2CCN(C(=O)c3ccc(NC(=O)c4nsc5ccccc45)cc3)CC2)c1,·,·,·,·,–,?,?
Cc1cnc(CCNC(=O)Nc2ccc3c(c2)OCCO3)n1Cc1ccc(F)cc1,14.1µM,39.8µM,–,–,–,–,?
NC(=O)C1CCCN(c2ncnc3c2cnn3-c2ccccc2)C1 (centres undefined),·,·,·,·,?,?,11.1µM
COc1ncccc1-c1cc(C(=O)N2CCC(OC)CC2)c2c(c1)ncn2C,–,–,–,?,·,·,·
COc1cc(OC)cc(C(=O)N2CCC(Cc3nc(-c4cnccn4)no3)CC2)c1,–,–,–,–,·,·,·
CCOC(=O)c1cc(-c2ccccc2)nn1Cc1ccccc1,·,·,·,·,–,–,–
CC1CCN(c2ncnc3c2cnn3-c2ccccc2)CC1,·,·,·,·,–,?,6.24µM
Cc1nnc(SCc2ccccc2)c2cc3sccc3n12,·,·,·,·,–,–,?
